According to PubChem BioAssay (Tox21):
Results filed as inconclusive are left out. The source made the active and inactive calls. Unless noted, the call rests on the fitted dose curve; in most records, active means well fitted curve in the direction sought with a large enough effect in the repeat runs; inconclusive means weak or mixed curves; inactive means no such curve, though single readings can be large; an effect the other way counts as inactive or inconclusive.

Key:
[1] = qHTS assay for small molecule agonists of the p53 signaling pathway (AID 651631; calls by dose curve; further: nearly all actives have a fitted effect of over 15% in size)
How it was run: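 HCT-116 cells carrying a stable p53 response element–beta-lactamase reporter were plated, rested 5 h at 37 °C, then exposed to compound in DMSO for 16 h at 37 °C; reporter activity was read as FRET substrate fluorescence after 2 h at room temperature.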

[2] = qHTS assay for small molecules that induce genotoxicity in human embryonic kidney cells expressing luciferase-tagged ATAD5 (AID 651632); further: nearly all actives have a fitted effect of over 15% in size
How it was run: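 Luminescent reporter readout, HEK293T ATAD5-luc line: 16 hr drug exposure (37C, 5% CO2) followed by Amplite, 30 min RT.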

[3] = qHTS assay for small molecule agonists of the p53 signaling pathway - cell viability (AID 651633; calls by dose curve; further: series mostly up to about 83 µM; nearly all actives have a fitted effect of over 30% in size)
How it was run: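 p53RE-bla cells were treated with compound for 16 hours at 37 C. Cytotoxicity was then measured as CellTiter-Glo luminescence after 30 min at room temperature.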

[4] = qHTS assay for small molecules that induce genotoxicity in human embryonic kidney cells expressing luciferase-tagged ATAD5 - cell viability (AID 651634; calls by dose curve; further: nearly all actives have a fitted effect of over 25% in size)
How it was run: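 Viability read: CellTiter-Fluor fluorescence, 30 min at 37C. Cells: HEK293T, luciferase-tagged ATAD5. Exposure: 15.5 hr, 37C, 5% CO2, compound or DMSO vehicle.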

[5] = qHTS assay for small molecule disruptors of the mitochondrial membrane potential - cell viability (AID 720634; calls by dose curve;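 further: human HepG2 liver cancer cells; series mostly up to about 83 µM; nearly all actives have a fitted effect of over 20% in size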)
How it was run: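 HepG2, 1 hr compound, 37 C. ATP luminescence via CellTiter-Glo, 30 min RT, same well as m-MPI.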

[6] = qHTS assay to test for compound auto fluorescence at 590 nm (red) in HepG2 cells (AID 720674)
How it was run: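 HepG2 cells, 2,000 per well in MEM with 10% FBS, attached overnight at 37 C, then got 23 nL compound or DMSO. After 1 hr at 37 C, 5% CO2, red fluorescence was read at 540/590 nm against Rose Bengal sodium as reference.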

[7] = qHTS assay to test for compound auto fluorescence at 535 nm (green) in HepG2 cells (AID 720675)
[8] = qHTS assay to test for compound auto fluorescence at 460 nm (blue) in HEK293 cells (AID 720678)
How it was run: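 HEK293, 2,000 cells/well, 10% dialyzed FBS; attach 4-5 hr 37C; pin compound or DMSO; o/n 37C/5% CO2; fluorescence 405/460 nm; triamterene-equivalent units.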

[9] = qHTS assay to test for compound auto fluorescence at 590 nm (red) in HEK293 cells (AID 720679)
How it was run: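 Intensity at 540nm excitation and 590nm emission is reported as Rose Bengal sodium-equivalent autofluorescence. Measurements followed overnight exposure (37C, 5% CO2) of HEK293 cells, 2,000 per well, to 23 nL compound.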

[10] = qHTS assay to test for compound auto fluorescence at 460 nm (blue) in HEK293 cell free culture (AID 720681)
How it was run: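 Compounds were added to cell-free DMEM with 10% FBS and fluorescence read directly. The blue channel used 405 nm excitation and 460 nm emission, with triamterene as the reference fluorophore.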

[11] = qHTS assay to test for compound auto fluorescence at 535 nm (green) in HEK293 cell free culture (AID 720682)
How it was run: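 Read-out: 485/535 nm fluorescence intensity, calibrated against fluorescein. Medium only (DMEM + 10% FBS, no cells); test compound or DMSO vehicle added by pintool before plate reading.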

[12] = qHTS assay to test for compound auto fluorescence at 590 nm (red) in HEK293 cell free culture (AID 720683)
How it was run: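 Cell-free wells of DMEM with 10% FBS received compound, and intrinsic fluorescence was read at excitation/emission 540/590 nm. Values expressed as equivalence to Rose Bengal sodium.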

[13] = qHTS assay to test for compound auto fluorescence at 590 nm (red) in HepG2 cell free culture (AID 720684)
How it was run: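 Compound was pinned into wells holding MEM with 10% FBS and no cells, and red fluorescence was read at Ex/Em 540/590 nm. Signal is expressed as auto fluorescence equivalency relative to Rose Bengal sodium.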

[14] = qHTS assay to test for compound auto fluorescence at 460 nm (blue) in HepG2 cell free culture (AID 720685)
How it was run: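 Compound (23 nL) or DMSO pinned into cell-free MEM with 10% FBS; blue fluorescence read at 405/460 nm excitation/emission, expressed as auto-fluorescence equivalency to triamterene.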

[15] = qHTS assay to test for compound auto fluorescence at 535 nm (green) in HepG2 cell free culture (AID 720686)
[16] = qHTS assay to test for compound auto fluorescence at 460 nm (blue) in HepG2 cells (AID 720687)
How it was run: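 HepG2 cells in MEM with 10% FBS, attached overnight at 37 C, were exposed to compound or DMSO for 1 hr at 37 C, 5% CO2. Blue fluorescence was read at 405/460 nm, with triamterene as reference fluorophore.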

[17] = target: Glucocorticoid receptor (Homo sapiens) (UniProt P04150); assay: qHTS assay to identify small molecule agonists of the glucocorticoid receptor (GR) signaling pathway (AID 720691; active means well fitted activation curve with a large enough effect in the signal ratio in the repeat runs, not every such curve was filed as active; the % refers to the signal ratio)
Glucocorticoid receptor (Homo sapiens), sequence (P04150 whole entry, looked up): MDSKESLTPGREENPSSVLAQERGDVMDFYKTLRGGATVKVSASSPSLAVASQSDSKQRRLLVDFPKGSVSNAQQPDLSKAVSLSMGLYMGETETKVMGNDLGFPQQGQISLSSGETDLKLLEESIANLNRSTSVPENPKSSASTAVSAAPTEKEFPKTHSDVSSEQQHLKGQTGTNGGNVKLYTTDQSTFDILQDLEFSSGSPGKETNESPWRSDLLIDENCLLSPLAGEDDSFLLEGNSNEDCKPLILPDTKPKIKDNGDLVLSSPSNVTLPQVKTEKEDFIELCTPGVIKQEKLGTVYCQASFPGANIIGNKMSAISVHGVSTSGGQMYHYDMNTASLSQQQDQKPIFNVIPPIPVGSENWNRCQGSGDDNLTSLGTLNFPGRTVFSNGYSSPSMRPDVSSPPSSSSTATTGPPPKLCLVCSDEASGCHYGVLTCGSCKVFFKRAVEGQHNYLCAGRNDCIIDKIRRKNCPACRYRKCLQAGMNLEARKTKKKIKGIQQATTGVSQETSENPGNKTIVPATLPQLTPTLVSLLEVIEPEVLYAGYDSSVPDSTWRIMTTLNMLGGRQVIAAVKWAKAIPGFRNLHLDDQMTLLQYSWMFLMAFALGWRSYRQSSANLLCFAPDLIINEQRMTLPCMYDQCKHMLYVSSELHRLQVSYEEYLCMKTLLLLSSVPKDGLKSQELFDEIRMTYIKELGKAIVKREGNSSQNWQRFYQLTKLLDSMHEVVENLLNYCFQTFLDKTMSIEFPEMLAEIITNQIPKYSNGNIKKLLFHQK
How it was run: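 qHTS in GR-bla HeLa cells: 4 h settling at 37 C/5% CO2, 18 h compound incubation at 37 C, 2 h LiveBLAzer B/G FRET substrate at room temperature, fluorescence intensity measured.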

[18] = target: Glucocorticoid receptor (Homo sapiens) (UniProt P04150); assay: qHTS assay to identify small molecule antagonists of the glucocorticoid receptor (GR) signaling pathway (AID 720692; active means well fitted inhibition curve with a large enough effect in the signal ratio in the repeat runs, not every such curve was filed as active; the % refers to the signal ratio)
How it was run: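 Inhibition of glucocorticoid signalling is measured in HeLa cells with a GRE-controlled beta-lactamase reporter; cells are co-treated with compound and 5 nM dexamethasone (final) for 18 h before FRET substrate readout.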

[19] = qHTS assay for small molecule disruptors of the mitochondrial membrane potential (AID 720635); further: potency means the concentration at half of the fitted maximal effect
How it was run: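 HepG2 cells exposed to compound 1 hr at 37C, then Mito-MPS dye 30 min. Ratio read of aggregate (540/590 nm) versus monomer (490/535 nm) fluorescence.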

[20] = qHTS assay to test for compound auto fluorescence at 535 nm (green) in HEK293 cells (AID 720680)
On the % scale 0 is the no-effect control and ±100 the full control effect.

NC(=O)NNC(N)=O
inactive: outcome [1] | outcome [2] | outcome [3] | Potency [4] | outcome [5] | outcome [6] | outcome [7] | outcome [8] | outcome [9] | outcome [10] | outcome [11] | outcome [12] | outcome [13] | outcome [14] | outcome [15] | outcome [16] | Potency [17] | outcome [18]

CCCCCC1Nc2cc(C(F)(F)F)c(S(N)(=O)=O)cc2S(=O)(=O)N1 (stereo unspecified)
inactive: outcome [1] | outcome [2] | outcome [3] | outcome [5] | Potency [19] | outcome [6] | outcome [7] | outcome [8] | outcome [9] | outcome [20] | outcome [10] | outcome [11] | outcome [12] | outcome [13] | outcome [14] | outcome [15] | outcome [16] | Potency [17] | outcome [18]

NS(=O)(=O)c1ccccc1OC(F)(F)F
inactive: outcome [1] | outcome [2] | outcome [3] | Potency [4] | outcome [5] | outcome [6] | outcome [7] | outcome [8] | outcome [10] | outcome [11] | outcome [12] | outcome [13] | outcome [14] | outcome [15] | outcome [16]

CCCCCCCCCCCCC
inactive: outcome [1] | outcome [2] | outcome [3] | Potency [4] | outcome [5] | outcome [6] | outcome [8] | outcome [9] | outcome [20] | outcome [10] | outcome [11] | outcome [12] | outcome [13] | outcome [14] | outcome [15] | outcome [16] | Potency [17] | outcome [18]

O=C1c2ccccc2-c2ccccc21
active: Potency [19] 55.9 µM
inactive: outcome [1] | outcome [2] | outcome [3] | outcome [5] | outcome [6] | outcome [8] | outcome [9] | outcome [20] | outcome [10] | outcome [11] | outcome [12] | outcome [13] | outcome [14] | outcome [15] | outcome [16] | Potency [17] | outcome [18]

O=C(Nc1cccc(C2=NCCN2)c1)Nc1cccc(C2=NCCN2)c1
inactive: outcome [1] | outcome [2] | outcome [3] | outcome [5] | Potency [19] | outcome [6] | outcome [7] | outcome [8] | outcome [10] | outcome [11] | outcome [12] | outcome [13] | outcome [15] | outcome [16] | Potency [17]

O=C(O)CCNC(=O)c1ccccc1
inactive: outcome [1] | outcome [2] | outcome [3] | Potency [4] | outcome [5] | outcome [6] | outcome [7] | outcome [8] | outcome [10] | outcome [11] | outcome [12] | outcome [13] | outcome [14] | outcome [16] | Potency [17] | outcome [18]

CCNC(=O)/C=C/c1cccc(Br)c1
inactive: outcome [1] | outcome [2] | outcome [3] | Potency [4] | outcome [5] | outcome [6] | outcome [9] | outcome [20] | outcome [10] | outcome [11] | outcome [12] | outcome [13] | outcome [14] | outcome [15] | outcome [16] | Potency [17]

COCC(=O)Nc1c(I)c(C(=O)NCC(O)CO)c(I)c(C(=O)N(C)CC(O)CO)c1I (stereo unspecified)
inactive: outcome [1] | outcome [2] | outcome [3] | Potency [4] | outcome [5] | fluorescence, relative to Rose Bengal [6] -0.339% [at 18.6 µM] | fluorescence, % of triamterene [8] -0.157% [at 18.6 µM] | fluorescence, % of fluorescent control [9] 0.231% [at 18.6 µM] | fluorescence, % of fluorescein [20] -0.025% [at 18.6 µM] | fluorescence, % of fluorescent control [10] -0.0015% [at 18.6 µM] | activity change [11] 0.0796% [at 18.6 µM] | fluorescence, % of fluorescent control [12] 0.0121% [at 18.6 µM] | fluorescence, % of Rose Bengal [13] 0.0461% [at 18.6 µM] | fluorescence, % of fluorescein control [15] -0.084% [at 18.6 µM] | fluorescence, % of fluorescent control [16] -0.143% [at 18.6 µM]

CCCCOC(=O)C(=O)OCCCC
inactive: outcome [1] | outcome [2] | outcome [3] | Potency [4] | outcome [5] | outcome [6] | outcome [8] | outcome [9] | outcome [10] | outcome [11] | outcome [12] | outcome [13] | outcome [16] | Potency [17]

COc1ccc(NS(=O)(=O)c2ccc(N)cc2)nn1
inactive: outcome [1] | outcome [2] | outcome [3] | Potency [4] | outcome [5] | fluorescence, relative to Rose Bengal [6] 0.178% [at 18.6 µM] | fluorescence, % of fluorescein control [7] -0.0175% [at 18.6 µM] | fluorescence, % of triamterene [8] -0.19% [at 18.6 µM] | fluorescence, % of fluorescent control [9] -0.981% [at 18.6 µM] | fluorescence, % of fluorescent control [10] 0.201% [at 18.6 µM] | activity change [11] -0.0484% [at 18.6 µM] | fluorescence, % of fluorescent control [12] -0.041% [at 18.6 µM] | fluorescence, % of Rose Bengal [13] -0.359% [at 18.6 µM] | fluorescence, % of fluorescent control [14] -0.109% [at 18.6 µM] | fluorescence, % of fluorescein control [15] -0.0862% [at 18.6 µM] | fluorescence, % of fluorescent control [16] 0.0805% [at 18.6 µM] | Potency [17] | outcome [18]

CCCCCCCCC(=O)OCC
inactive: outcome [1] | outcome [2] | outcome [3] | Potency [4] | outcome [5] | outcome [6] | outcome [8] | outcome [9] | outcome [20] | outcome [10] | outcome [11] | outcome [12] | outcome [13] | outcome [14] | outcome [15] | outcome [16] | Potency [17] | outcome [18]

C/C=C(\C)C(=O)OCC/C=C\CC
inactive: outcome [1] | outcome [2] | outcome [3] | outcome [5] | Potency [19] | outcome [6] | outcome [7] | outcome [8] | outcome [9] | outcome [20] | outcome [10] | outcome [11] | outcome [12] | outcome [13] | outcome [14] | outcome [16] | Potency [17] | outcome [18]

CCCOC(=O)CCCCC(=O)OCCC
inactive: outcome [1] | outcome [2] | outcome [3] | Potency [4] | outcome [5] | outcome [6] | outcome [7] | outcome [8] | outcome [9] | outcome [20] | outcome [10] | outcome [11] | outcome [12] | outcome [13] | outcome [15] | outcome [16] | Potency [17] | outcome [18]
